Experimental data: PubChem BioAssay (Tox21)
Inconclusive results are not listed. The source made the active and inactive calls. Unless noted, calls follow the shape of the dose curve; as a rule, active = well fitted curve in the direction sought with a large enough effect in the repeat runs; inconclusive = weak or mixed curves; inactive = no such curve, though single readings can be large; an effect the other way counts as inactive or inconclusive.

Assays:
[1] = qHTS assay to identify aromatase inhibitors - cell viability counter screen (AID 743084);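 also: cells stimulated with testosterone during compound exposure; nearly all actives have a fitted effect of over 55% in size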
[2] = biological target: Aryl hydrocarbon receptor (Homo sapiens) (UniProt P35869); assay: qHTS assay to identify small molecule that activate the aryl hydrocarbon receptor (AhR) signaling pathway (AID 743085);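 also: HG2L7.5c1 human HepG2 liver cells with stably integrated DRE-driven firefly reporter; series mostly up to about 70 µM; nearly all actives have a fitted effect of over 15% in size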
Chain of Aryl hydrocarbon receptor (Homo sapiens) (P35869 whole entry, looked up): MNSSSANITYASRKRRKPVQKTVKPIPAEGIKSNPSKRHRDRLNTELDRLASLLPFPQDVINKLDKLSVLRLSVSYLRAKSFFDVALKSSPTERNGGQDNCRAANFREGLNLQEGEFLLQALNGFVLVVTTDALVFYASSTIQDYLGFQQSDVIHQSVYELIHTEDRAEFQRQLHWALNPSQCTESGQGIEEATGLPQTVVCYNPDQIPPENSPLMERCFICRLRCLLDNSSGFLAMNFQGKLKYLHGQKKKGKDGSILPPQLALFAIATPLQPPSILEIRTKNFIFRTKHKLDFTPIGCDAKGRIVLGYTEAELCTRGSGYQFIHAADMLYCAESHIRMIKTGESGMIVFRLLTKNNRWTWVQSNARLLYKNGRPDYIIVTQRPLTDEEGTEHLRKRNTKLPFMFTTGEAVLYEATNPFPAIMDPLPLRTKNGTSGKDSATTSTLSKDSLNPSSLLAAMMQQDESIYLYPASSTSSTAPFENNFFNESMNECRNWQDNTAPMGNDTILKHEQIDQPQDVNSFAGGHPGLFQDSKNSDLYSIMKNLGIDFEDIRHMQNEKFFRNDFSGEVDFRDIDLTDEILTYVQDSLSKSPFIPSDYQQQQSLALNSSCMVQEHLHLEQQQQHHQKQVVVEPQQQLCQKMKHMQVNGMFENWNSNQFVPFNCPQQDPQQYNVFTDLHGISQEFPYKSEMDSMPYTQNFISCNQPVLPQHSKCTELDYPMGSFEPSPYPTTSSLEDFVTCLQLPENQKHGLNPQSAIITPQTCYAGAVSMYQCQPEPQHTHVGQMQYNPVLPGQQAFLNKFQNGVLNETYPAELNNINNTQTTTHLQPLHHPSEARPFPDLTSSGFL
In short: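 Cell line HG2L7.5c1 (human hepatoma, 20× DRE-luc). Plated, 5 h 37C, compound/DMSO added, 24 h 37C. CellTiter-Fluor 30 min 37C → fluorescence; then ONE-Glo 30 min RT → luminescence.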

[3] = qHTS assay to identify small molecule that activate the aryl hydrocarbon receptor (AhR) signaling pathway - cell viability counter screen (AID 743086);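 also: HepG2 liver cells carrying the AhR DRE luciferase reporter; series mostly up to about 70 µM; nearly all actives have a fitted effect of over 45% in size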
In short: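 HepG2-AhR-luc (HG2L7.5c1) cells, 4000/well, treated 24 h at 37 C with compound; viability measured as CellTiter-Fluor fluorescence after 30 min in the same wells as the luciferase read.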

[4] = biological target: Peroxisome proliferator-activated receptor gamma (Homo sapiens) (UniProt P37231); assay: qHTS assay to identify small molecule agonists of the peroxisome proliferator-activated receptor gamma (PPARg) signaling pathway (AID 743094; active = well fitted activation curve with a large enough effect in the signal ratio in the repeat runs, not every such curve was filed as active; the % refers to the signal ratio)
Chain of Peroxisome proliferator-activated receptor gamma (Homo sapiens) (P37231 whole entry, looked up): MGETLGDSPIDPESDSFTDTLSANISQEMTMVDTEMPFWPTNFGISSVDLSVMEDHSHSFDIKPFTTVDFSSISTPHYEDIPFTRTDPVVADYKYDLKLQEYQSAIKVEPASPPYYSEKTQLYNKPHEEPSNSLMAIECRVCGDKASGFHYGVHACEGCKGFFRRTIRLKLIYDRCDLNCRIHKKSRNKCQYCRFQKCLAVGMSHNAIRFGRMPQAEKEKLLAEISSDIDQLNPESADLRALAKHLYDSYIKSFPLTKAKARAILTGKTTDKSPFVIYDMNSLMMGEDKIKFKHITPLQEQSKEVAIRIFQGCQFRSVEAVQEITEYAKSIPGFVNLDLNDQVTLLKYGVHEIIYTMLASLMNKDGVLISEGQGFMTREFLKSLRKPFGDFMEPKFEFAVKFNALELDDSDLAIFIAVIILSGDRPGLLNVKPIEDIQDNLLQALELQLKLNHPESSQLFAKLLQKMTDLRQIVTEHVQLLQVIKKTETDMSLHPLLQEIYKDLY
In short: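 Cell-based bla reporter, HEK293H background, PPARg-driven UAS. Pre-incubation 5 h, 37C, 5% CO2. Compound 17 h, 37C. Substrate 1 h RT; fluorescence.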

[5] = qHTS assay to identify small molecule antagonists of the peroxisome proliferator-activated receptor gamma (PPARg) signaling pathway - cell viability counter screen (AID 743194); also: nearly all actives have a fitted effect of over 55% in size
In short: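 Cytotoxicity counter screen in PPARg-bla HEK293H cells, same wells as reporter assay. Compounds plus 50 nM rosiglitazone (final) for 17 h at 37 C, then viability read by CellTiter-Glo luminescence.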

[6] = qHTS assay for small molecule agonists of the antioxidant response element (ARE) signaling pathway (AID 743202; active = well fitted activation curve with a large enough effect in the signal ratio in the repeat runs, not every such curve was filed as active; the % refers to the signal ratio)
In short: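 HepG2 ARE-bla cells; 16 h treatment at 37 C; FRET-based beta-lactamase fluorescence read after 2 h substrate incubation at room temperature.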

[7] = qHTS assay for small molecule agonists of the antioxidant response element (ARE) signaling pathway - cell viability counter screen (AID 743203; calls by dose curve; also: nearly all actives have a fitted effect of over 55% in size)
In short: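 Measured in the same wells as the beta-lactamase ARE reporter, this read-out is CellTiter-Glo luminescence from HepG2 ARE-bla cells given compounds for 16 hrs.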

[8] = qHTS assay for small molecule activators of the heat shock response signaling pathway - cell viability counter screen (AID 743209); also: nearly all actives have a fitted effect of over 50% in size
In short: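 Same-well multiplex: after 2.5 h room-temperature incubation with LiveBLAzer B/G substrate and fluorescence reading, CellTiter-Glo reagent was added to HSE-bla HeLa cells that had received compound for 5 h at 37 C; luminescence read after 30 min.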

[9] = qHTS assay for small molecule activators of the heat shock response signaling pathway (AID 743210; active = well fitted activation curve with a large enough effect in the signal ratio in the repeat runs, with a control signal flat, not every such curve was filed as active; the % refers to the signal ratio;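 also: HeLa cells with beta-lactamase reporter driven by heat shock elements; series mostly up to about 63 µM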)
In short: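 Following overnight attachment, HSE-bla HeLa cells received test compounds for 5 h at 37 C; beta-lactamase activity was then detected via FRET substrate fluorescence.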

[10] = qHTS assay to identify small molecule agonists of the peroxisome proliferator-activated receptor delta (PPARd) signaling pathway - cell viability counter screen (AID 743211); also: nearly all actives have a fitted effect of over 55% in size
In short: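 HEK293H PPARd-bla, 3000 cells/well; 5 h preincubation 37C/5% CO2; cpd in DMSO, 17 h 37C; B/G FRET substrate 2 h RT; CellTiter-Glo 30 min RT, luminescence.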

[11] = qHTS assay to identify small molecule antagonists of the peroxisome proliferator-activated receptor delta (PPARd) signaling pathway - cell viability counter screen (AID 743213); also: nearly all actives have a fitted effect of over 50% in size
In short: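 PPARd-bla HEK293H cells (3000/well) got compound plus 300 nM L165041 agonist for 17 h at 37 C. Viability in the same wells came from CellTiter-Glo luminescence after 30 min at room temperature.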

[12] = qHTS assay to identify small molecule agonists of the farnesoid-X-receptor (FXR) signaling pathway - cell viability counter screen (AID 743218); also: nearly all actives have a fitted effect of over 45% in size
In short: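 Readout: CellTiter-Glo luminescence, 30 min RT, multiplexed after the FXR-bla FRET reading. HEK 293T FXR-UAS-bla cells received compound 5 h post-plating and were incubated 16 h at 37 C.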

[13] = qHTS assay to identify small molecule antagonists of the farnesoid-X-receptor (FXR) signaling pathway - cell viability counter screen (AID 743221; active = well fitted cell-killing curve with a large enough effect in the repeat runs, not every such curve was filed as active; also: nearly all actives have a fitted effect of over 50% in size)
In short: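 Luminescence from CellTiter-Glo measures cytotoxicity in GeneBLAzer FXR-UAS-bla HEK 293T cells. Cells were exposed to compounds with 50 uM chenodeoxycholic acid (final) for 16 h at 37 C, in wells also used for the reporter readout.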

[14] = biological target: Vitamin D3 receptor (Homo sapiens) (UniProt P11473); assay: qHTS assay to identify small molecule agonists of the vitamin D receptor (VDR) signaling pathway (AID 743222; calls by dose curve)
Chain of Vitamin D3 receptor (Homo sapiens) (P11473 whole entry, looked up): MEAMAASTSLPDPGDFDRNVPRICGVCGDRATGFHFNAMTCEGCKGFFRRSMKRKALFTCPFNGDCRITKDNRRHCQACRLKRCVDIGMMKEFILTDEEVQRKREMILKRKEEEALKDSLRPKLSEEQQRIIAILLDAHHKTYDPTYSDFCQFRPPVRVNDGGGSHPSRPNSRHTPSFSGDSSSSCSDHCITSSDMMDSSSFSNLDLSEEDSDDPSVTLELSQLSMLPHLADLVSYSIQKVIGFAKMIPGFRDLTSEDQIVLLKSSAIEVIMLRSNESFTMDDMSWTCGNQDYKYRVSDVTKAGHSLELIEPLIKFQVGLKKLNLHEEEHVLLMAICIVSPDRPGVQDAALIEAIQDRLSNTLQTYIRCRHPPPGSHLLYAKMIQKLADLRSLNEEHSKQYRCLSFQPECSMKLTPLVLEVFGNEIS
In short: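 Following 4 h attachment at 37C, VDR-bla cells (2,000 per well) received DMSO-dissolved compounds or controls. After 16 h incubation, LiveBLAzer B/G FRET substrate was added and fluorescence read 2 h later at room temperature.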

[15] = biological target: Vitamin D3 receptor (Homo sapiens) (UniProt P11473); assay: qHTS assay to identify small molecule antagonists of the vitamin D receptor (VDR) signaling pathway (AID 743223; active = well fitted inhibition curve with a large enough effect in the signal ratio in the repeat runs, not every such curve was filed as active; the % refers to the signal ratio)
In short: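 Antagonist mode uses 1alpha,25-dihydroxyvitamin D3 at 3 nM final as stimulus. VDR-bla cells receive compounds in DMSO, incubate 16 h at 37C, then a beta-lactamase FRET substrate for 2 h at room temperature before fluorescence measurement.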

[16] = biological target: Peroxisome proliferator-activated receptor delta (Homo sapiens) (UniProt Q03181); assay: qHTS assay to identify small molecule agonists of the peroxisome proliferator-activated receptor delta (PPARd) signaling pathway (AID 743212; calls by dose curve)
Chain of Peroxisome proliferator-activated receptor delta (Homo sapiens) (Q03181 whole entry, looked up): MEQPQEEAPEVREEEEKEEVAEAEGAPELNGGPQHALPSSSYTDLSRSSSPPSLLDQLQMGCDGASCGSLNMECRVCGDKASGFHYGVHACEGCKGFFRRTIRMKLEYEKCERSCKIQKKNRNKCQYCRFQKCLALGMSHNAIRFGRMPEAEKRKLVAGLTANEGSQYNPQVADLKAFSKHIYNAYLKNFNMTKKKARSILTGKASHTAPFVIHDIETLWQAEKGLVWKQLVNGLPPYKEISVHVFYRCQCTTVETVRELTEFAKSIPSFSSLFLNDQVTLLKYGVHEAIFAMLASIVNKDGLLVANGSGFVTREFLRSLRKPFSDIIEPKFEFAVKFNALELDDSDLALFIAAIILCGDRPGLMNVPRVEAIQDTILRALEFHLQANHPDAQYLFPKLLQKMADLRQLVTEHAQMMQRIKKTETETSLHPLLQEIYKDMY
In short: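 Tox21 library screened in GeneBLAzer PPARd UAS-bla HEK293H cells. After compound treatment at 37 C, a FRET-based beta-lactamase substrate was applied for 2 h and fluorescence recorded.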

[17] = biological target: Peroxisome proliferator-activated receptor delta (Homo sapiens) (UniProt Q03181); assay: qHTS assay to identify small molecule antagonists of the peroxisome proliferator-activated receptor delta (PPARd) signaling pathway (AID 743215; active = well fitted inhibition curve with a large enough effect in the signal ratio in the repeat runs, not every such curve was filed as active; the % refers to the signal ratio;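 also: cells stimulated with agonist L165041 at 300 nM final during compound exposure; series mostly up to about 62 µM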)
In short: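 Fluorescence from cleaved LiveBLAzer B/G FRET substrate (2 h, room temperature) reports PPARd-driven beta-lactamase in HEK293H UAS-bla cells. Cells had been treated 17 h at 37 C with compound plus 300 nM final L165041.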

[18] = biological target: Bile acid receptor (Homo sapiens) (UniProt Q96RI1); assay: qHTS assay to identify small molecule antagonists of the farnesoid-X-receptor (FXR) signaling pathway (AID 743217; active = well fitted inhibition curve with a large enough effect in the signal ratio in the repeat runs, not every such curve was filed as active; the % refers to the signal ratio)
Chain of Bile acid receptor (Homo sapiens) (Q96RI1 whole entry, looked up): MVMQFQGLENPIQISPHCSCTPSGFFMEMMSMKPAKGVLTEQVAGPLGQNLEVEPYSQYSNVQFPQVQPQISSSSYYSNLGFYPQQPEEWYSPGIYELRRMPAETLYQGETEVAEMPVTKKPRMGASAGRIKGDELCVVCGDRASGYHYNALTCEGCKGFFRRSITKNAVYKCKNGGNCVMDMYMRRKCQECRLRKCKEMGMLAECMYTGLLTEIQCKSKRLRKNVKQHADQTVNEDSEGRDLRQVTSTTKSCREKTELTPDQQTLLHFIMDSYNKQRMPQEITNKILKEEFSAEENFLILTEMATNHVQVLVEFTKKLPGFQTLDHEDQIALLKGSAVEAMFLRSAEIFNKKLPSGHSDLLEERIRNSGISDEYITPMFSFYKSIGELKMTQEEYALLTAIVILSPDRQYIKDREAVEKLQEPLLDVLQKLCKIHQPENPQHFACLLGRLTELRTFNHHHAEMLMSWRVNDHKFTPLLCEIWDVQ
In short: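 FRET fluorescence after 2 h room-temperature LiveBLAzer loading gives the readout. Prior step: FXR-bla HEK 293T cells, seeded and incubated 5 h, received test compounds plus 50 uM final CDCA for 16 h at 37 °C.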

[19] = biological target: Bile acid receptor (Homo sapiens) (UniProt Q96RI1); assay: qHTS assay to identify small molecule agonists of the farnesoid-X-receptor (FXR) signaling pathway (AID 743220; active = well fitted activation curve with a large enough effect in the signal ratio in the repeat runs, not every such curve was filed as active; the % refers to the signal ratio)
In short: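 FXR-UAS-bla HEK 293T cells carrying a UAS-driven beta-lactamase reporter were plated for 5 h at 37C/5% CO2, then exposed to DMSO-dissolved Tox21 10K compounds for 16 h at 37C. A LiveBLAzer B/G FRET substrate was loaded for 2 h at room temperature before fluorescence reading.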

Measured: Potency

CC(=O)OCCOC(C)=O
not listed: [16] | [17] | [18] | [19]
inactive: all other assays above

O=C(OCC1CCC2OC2C1)C1CCC2OC2C1 (stereo not drawn)
not listed: [10] | [15] | [17] | [18] | [19]
inactive: all other assays above

CC(=O)OCc1ccco1
not listed: [10] | [12] | [17] | [18] | [19]
inactive: all other assays above

CCCCC(C=O)CC (stereo not drawn)
not listed: [9] | [15]
inactive: all other assays above

C=C(C)C(=O)OCC(C)C
not listed: [10]
inactive: all other assays above

COC(=O)c1cccnc1
not listed: [17] | [18] | [19]
inactive: all other assays above

CCNc1ccccc1
not listed: [10] | [12]
inactive: all other assays above

c1ccc2c(c1)Cc1ccccc1-2
not listed: [12] | [16] | [17]
inactive: all other assays above

COc1cc(OC)c(C(=O)CCCN2CCCC2)c(OC)c1
not listed: [17] | [18] | [19]
inactive: all other assays above

O=C1CCCC1
not listed: [16] | [17] | [18] | [19]
inactive: all other assays above
